In PubChem BioAssay (NCI):
This is part of a sample that, as a whole, favours compounds with a hit. Of some 83,000 tested, about 20% had one in any assay.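 Results are percent growth after 48 hours of single-concentration exposure. 100 means growth as in untreated cells, lower positive values show inhibition; negative values down to -100 show cell death.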 Values without a mark were called inactive. The source made the active and inactive calls. The calls were made as follows: active = growth percent below 10; inactive = the rest.

Experiments:
Assay in all cases: NCI-60 one-dose screen, 48 h (100 = growth as untreated, 0 = no growth, -100 = all killed)
Settings in all cases: 10 µM unless noted
[1] = test system: NCI-H23 lung
[2] = test system: NCI-H226 lung
[3] = test system: NCI-H322M lung
[4] = test system: HOP-62 NSCLC
[5] = test system: NCI-H460 lung
[6] = test system: HOP-92 NSCLC
[7] = test system: NCI-H522 lung
[8] = test system: A549/ATCC NSCLC
[9] = test system: 786-0 renal
[10] = test system: COLO 205 colon
[11] = test system: DU-145 prostate
[12] = test system: MALME-3M melanoma
[13] = test system: MDA-MB-231 breast
[14] = test system: RXF 393 renal
[15] = test system: SF-268 CNS
[16] = test system: SF-295 CNS
[17] = test system: SF-539 CNS
[18] = test system: UACC-257 melanoma
[19] = test system: M14 melanoma

Molecule `NCCNc1nc(Nc2ccc(-c3nc4ccccc4[nH]3)cc2)c2cn[nH]c2n1` has a growth [1] of 57.9%, a growth [2] of 81.4% and a growth [3] of 98.9%. It also gave a growth [4] of 97.5%, a growth [5] of 54.9% and a growth [6] of 60.4%. For the same molecule, the growth [7] was 16.6%, the growth [8] was 101% and the growth [9] was 93%. For the same molecule, the growth [10] was 20.8%, the growth [11] was 90.9% and the growth [12] was 68%. The growth [13] was 18.8%, the growth [14] was 43% and the growth [15] was 68.1%. The growth [16] was 62.9%, the growth [17] was -9.77% (active) and the growth [18] was 104%. For the same molecule, the growth [19] was 96.1%.

Molecule `CCNc1ncnc2c1cnn2C1CCCO1` (stereo not drawn) has a growth [1] of 118%, a growth [2] of 94.2% and a growth [3] of 109%. The growth [4] was 99.4%, the growth [5] was 105% and the growth [6] was 60.9%. It also gave a growth [7] of 111%, a growth [8] of 95.4% and a growth [9] of 109%. It also gave a growth [10] of 105%, a growth [11] of 120% and a growth [12] of 110%. It also gave a growth [13] of 110%, a growth [14] of 105% and a growth [15] of 96.9%. The growth [16] was 101%, the growth [17] was 105% and the growth [18] was 99.6%. The growth [19] was 104%.

`COc1ccc(N=Nc2nccs2)c(O)c1` was tested, and the growth [1] was 79.3%, the growth [2] was 63.6% and the growth [3] was 88.4%. For the same molecule, the growth [4] was 66.3%, the growth [5] was 40.4% and the growth [6] was 52.8%. The growth [7] was 69.2%, the growth [8] was 97.2% and the growth [9] was 18.9%. It also gave a growth [10] of 44.2%, a growth [11] of 51.3% and a growth [12] of 92.1%. It also gave a growth [13] of 35.8%, a growth [14] of 52.7% and a growth [15] of 26.4%. It also gave a growth [16] of 95%, a growth [17] of 40.2% and a growth [18] of 85.3%. For the same molecule, the growth [19] was 59.6%.

Work on `CC1C(/C=N/Nc2ccccc2)C(C#N)(C#N)C1(C#N)C#N` (stereo not drawn) yielded a growth [1] of 78.6%, a growth [2] of 88% and a growth [3] of 75.1%. The growth [4] was 57.1%, the growth [5] was 87.9% and the growth [6] was 90.5%. It also gave a growth [7] of 53.9%, a growth [8] of 85.1% and a growth [9] of 92.9%. The growth [10] was 105%, the growth [11] was 89.7% and the growth [12] was 99.2%. It also gave a growth [13] of 70.1%, a growth [14] of 105% and a growth [15] of 75.4%. For the same molecule, the growth [16] was 70.9%, the growth [17] was 102% and the growth [18] was 98.6%. It also gave a growth [19] of 33.2%.

`CCN1CCN(c2nc(NCCNc3ccnc4cc(Cl)ccc34)c3ccccc3n2)CC1` showed a growth [1] of 69%, a growth [2] of 27.2% and a growth [3] of 42.3%. The growth [4] was 24.9%, the growth [5] was 1.75% (active) and the growth [6] was 32.7%. The growth [7] was 18%, the growth [8] was 0.344% (active) and the growth [9] was 4.75% (active). For the same molecule, the growth [10] was -60.6% (active), the growth [11] was 33.9% and the growth [12] was -78% (active). The growth [13] was -73% (active), the growth [14] was -39% (active) and the growth [15] was 27.2%. The growth [16] was -41.9% (active), the growth [17] was -71.2% (active) and the growth [18] was 57.9%. For the same molecule, the growth [19] was -76.6% (active).

`Clc1ccc2c(NCCCNc3nc(-n4ccnc4)nc4ccccc34)ccnc2c1` was tested, and the growth [1] was 96.1%, the growth [2] was 90.4% and the growth [3] was 94.7%. The growth [4] was 83%, the growth [5] was 95.2% and the growth [6] was 58%. The growth [7] was 89%, the growth [8] was 92.3% and the growth [9] was 77.6%. The growth [10] was 87.7%, the growth [11] was 94.8% and the growth [12] was 102%. The growth [13] was 83.2%, the growth [14] was 81% and the growth [15] was 89%. The growth [16] was 89.6%, the growth [17] was 76.1% and the growth [18] was 94.2%. It also gave a growth [19] of 95.1%.

`COc1cc(-c2nn(-c3ccc(Br)cc3)cc2C(=O)O)ccc1O` showed a growth [1] of 89.5%, a growth [2] of 91.7% and a growth [3] of 95.3%. It also gave a growth [4] of 96.3%, a growth [5] of 103% and a growth [6] of 94.5%. It also gave a growth [7] of 67.7%, a growth [8] of 105% and a growth [9] of 97.6%. For the same molecule, the growth [10] was 109%, the growth [11] was 103% and the growth [12] was 110%. For the same molecule, the growth [13] was 126%, the growth [14] was 109% and the growth [15] was 87.8%. For the same molecule, the growth [16] was 101%, the growth [17] was 128% and the growth [18] was 107%. For the same molecule, the growth [19] was 102%.
